74 molecules from PubChem BioAssay AID651661 (Broad Institute, 2012) can be followed below.

About 2,300 (0.66%) of roughly 350,000 compounds were called active. This is one part of a sample in which actives are shown more often than they occur.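 The calls were made as follows: active = mean inhibition of at least 50% after viability correction, with every replicate also passing that limit; inconclusive = mean reaches 50% but only one of two replicates passes; inactive = the rest.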

This assay in a line: EWS/Fli-driven NR0B1 reporter inhibitors, primary screen, A673 cells, NR0B1 luciferase, luminescence, MLPCN library (AID 651661).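 Also: firefly luciferase signal divided by Alamar Blue viability fluorescence both relative to DMSO.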 Particulars: viability-normalised, at 12.6 µM, hits give high values.
As to `C[C@H](CO)N1C[C@H](C)[C@@H](CN(C)Cc2ccncc2)Oc2ncc(C#CC3CC3)cc2C1=O`, the inhibition was -3.48% (inactive).
Turning to `CCS(=O)(=O)N1CC2(C1)CN(S(=O)(=O)c1ccccc1)[C@H](CO)c1c2c2ccc(OC)cc2n1C`, the inhibition is -5.22% (inactive).
With `COc1ccc2c3c([nH]c2c1)[C@H](CO)N(S(=O)(=O)c1cn(C)cn1)CC31CCN(CC2CC2)CC1`, the inhibition is -3.8% (inactive).
The result for `CN1c2ccc(-c3cccc(F)c3)cc2[C@H]2[C@H](CCN2C(=O)c2cccc(F)c2)[C@H]1CO` reads -3.71% (inactive).
The result for `C[C@H](CO)N1C[C@H](C)[C@@H](CN(C)C(=O)C2CCCCC2)OCCCC[C@H](C)Oc2ccc(N(C)C)cc2C1=O` reads -2.95% (inactive).
As to `CCS(=O)(=O)N1[C@H](CO)[C@@H](c2ccccc2)C12CN(C(=O)c1ccccc1F)C2`, the inhibition is 8.71% (inactive).
Under `CC(=O)Nc1ccc2c(c1)C(=O)N(C)[C@H]1CC[C@H](CC(=O)NCc3ccccc3Cl)O[C@H]1CO2` stands -1.68% (inactive); under `O=C(CCl)Nc1cccc(CP(=O)(c2ccccc2)c2ccccc2)c1`, 28.2% (inactive).
`CCOc1ccccc1N1CCN(C(=O)COc2ccc3c(C)cc(=O)oc3c2)CC1`: the inhibition is 6.43% (inactive).
The result for `CN1C(=O)c2cc(NC(=O)C3CC3)ccc2OC[C@@H]2O[C@H](CC(=O)NCC3CCCCC3)CC[C@@H]21` reads 6.23% (inactive); that for `O=C(NC[C@@H]1[C@@H](c2ccccc2)[C@H](CO)N1C(=O)C1CCC1)NC1CCCC1`, 14.7% (inactive).
The result for `C=CCOc1ccc(/C=C2\SC(=S)N(CCC(=O)O)C2=O)cc1` reads 78.5% (active).
The result for `Cc1ccc(S(=O)(=O)N(C)C[C@@H]2Oc3ccc(NS(=O)(=O)c4ccc(F)cc4)cc3CC(=O)N([C@@H](C)CO)C[C@H]2C)cc1` reads -0.853% (inactive); that for `Cc1cc(C(=O)Nc2cccc3c2O[C@H](CN(C)C(=O)Nc2ccccc2)[C@@H](C)CN([C@H](C)CO)C3=O)n(C)n1`, -4.28% (inactive).
On to `Cc1ccc(CCC(=O)Nc2ncc(Cc3cc(Cl)ccc3Cl)s2)o1`, for which the inhibition was 54% (active).
Under `C[C@@H]1CN([C@H](C)CO)C(=O)c2cc(NC(=O)Nc3ccc(C(F)(F)F)cc3)ccc2O[C@@H](C)CCCCO[C@@H]1CN(C)Cc1ccc(C(F)(F)F)cc1` stands -13.8% (inactive).
The result for `COc1ccc2c3c(n(C)c2c1)[C@H](CO)N(S(=O)(=O)c1ccc(C)cc1)CC31CN(C(=O)c2ccccn2)C1` reads -3.69% (inactive).
Under `C[C@@H]1CN([C@@H](C)CO)C(=O)CCCn2cc(nn2)CO[C@@H]1CN(C)Cc1cccc(O)c1` stands 8.82% (inactive); under `CCOCCC(=O)Nc1ccc2c(c1)c(=O)n(C)n2-c1ccc2ccccc2c1`, 56.3% (active); under `Cc1ccc(-c2nc3ccc(Cl)cn3c2Cc2ccccc2)cc1`, -80.4% (inactive).
For the molecule `COc1cccc(NC(=O)C[C@H]2CC[C@@H]3[C@H](COc4ccc(NC(C)=O)cc4C(=O)N3C)O2)c1`, the inhibition is -0.492% (inactive).
The result for `O=C(c1ccccc1)N1CCN(c2cc(-c3ccccc3)nc3cc(-c4cccc(Cl)c4)nn23)CC1` reads -22.8% (inactive); that for `CNC(=O)C[C@H]1CC[C@H]2[C@H](COc3ccc(NC(=O)Nc4cccc(C)c4)cc3C(=O)N2C)O1`, -11.4% (inactive); that for `CC(C)NC(=O)N(C)C[C@@H]1Oc2ncc(C#Cc3ccncc3)cc2C(=O)N([C@@H](C)CO)C[C@@H]1C`, -7.78% (inactive).
The result for `COc1ccc2c3c(n(C)c2c1)[C@H](CO)N(CC1CCOCC1)CC31CCN(C(C)=O)CC1` reads 0.574% (inactive); that for `N#C[C@@H]1[C@@H](c2ccc(C#Cc3cccc(F)c3)cc2)[C@@H](CO)N1C(=O)C1CCC1`, -10% (inactive).
The result for `Cc1cccc(NC(=O)c2nc(S(=O)(=O)Cc3ccccc3)ncc2Cl)c1` reads 56.5% (active).
On to `COc1cccc(CNC(=O)c2nnn(CC(=O)Nc3cc(Cl)ccc3C)c2N)c1`, for which the inhibition is 2.98% (inactive).
Under `COc1ccc(-c2nc3c(s2)CCc2onc(-c4ccc(OC)cc4)c2-3)cc1` stands 65.6% (active); under `CCCNC(=O)N1CC2(C1)[C@@H](c1ccccc1)[C@@H](CO)N2C(=O)CC1CC1`, 2.39% (inactive).
The result for `CC(OC(=O)c1ccc(Cl)cc1O)C(=O)NCCC1=CCCCC1` (centres undefined) reads 1.44% (inactive); that for `O=C(/C=C/Sc1ncn[nH]1)c1ccc(Cl)cc1`, 67% (active); that for `Cc1ccc2[nH]c(=O)c(CC(=O)O)c(-c3ccccc3)c2c1`, -1.99% (inactive).
For `CC1(C(=O)Nc2cccnc2)Cc2c(-c3ccccc3)ccnc2O1` (centres undefined), the inhibition is -3.3% (inactive).
Under `CO[C@H]1CN(C)C(=O)c2cc(NC(C)=O)ccc2OC[C@H](C)N(C(=O)CN(C)C)C[C@@H]1C` stands -2.59% (inactive).
For `CCOc1ccc(OCc2cccc(C(=O)N(CC)CC)c2)cc1`, the inhibition was 67.8% (active).
With `CO[C@H]1CN(C)C(=O)c2cc(NC(=O)C3CC3)ccc2OC[C@@H](C)N(CCc2ccccc2)C[C@H]1C`, the inhibition is -1.43% (inactive).
The result for `C[C@@H]1C[C@@H]2O[C@H]2/C=C\C=C\C(=O)Cc2c(Cl)c(O)cc(O)c2C(=O)O1` reads 76.6% (active).
Under `C[C@@H]1CN([C@H](C)CO)C(=O)Cc2cc(NC(=O)CCCCCC(=O)Nc3ccccc3N)ccc2O[C@H]1CN(C)S(=O)(=O)c1ccc(F)cc1` stands -11% (inactive); under `CCCN1CCN(CCCNC(=O)CN2C(=O)COc3ccccc32)CC1`, 5.75% (inactive).
In the case of `Cc1ccc(S(=O)(=O)Nc2ccc3c(c2)C(=O)N([C@@H](C)CO)C[C@H](C)[C@@H](CN(C)CC2CC2)O3)cc1`, the inhibition is -3.89% (inactive).
Under `CN1CCN(CCCCOc2ccccc2-c2ccccc2)CC1` stands -2.32% (inactive).
Under `N#C[C@@H]1[C@@H](c2ccc(C#Cc3cccc(F)c3)cc2)[C@H](CO)N1C(=O)C1CCOCC1` stands -36% (inactive); under `C[C@@H]1CN([C@H](C)CO)C(=O)Cc2cc(NC(=O)Nc3ccccc3)ccc2O[C@@H]1CN(C)Cc1ccc(C(F)(F)F)cc1`, -0.517% (inactive).
Under `CCOC(=O)c1c(C)[nH]c2c1-c1ccccc1C(=O)C2=O` stands 75.3% (active); under `Cc1cccc(-n2ncc3c(=O)[nH]c(SCC(=O)Nc4cc(C)on4)nc32)c1`, -9.98% (inactive); under `O=C(CCc1ccccc1Cl)Nc1ccc(S(=O)(=O)Nc2nccs2)cc1`, 8.82% (inactive).
Regarding `CC(C)CNC(=S)Nc1ccc(F)cc1`, the inhibition is 86.6% (active).
Under `C[C@H](CO)N1C[C@H](C)[C@@H](CN(C)Cc2ccc(Cl)c(Cl)c2)Oc2ccc(NC(=O)Nc3ccc(C(F)(F)F)cc3)cc2CC1=O` stands 72.5% (active).
As for `CC(C)NC(=O)Nc1ccc2c(c1)C(=O)N([C@@H](C)CO)C[C@H](C)[C@H](CN(C)C(=O)c1ccccc1)OCCCC[C@@H](C)O2`, the inhibition is 5.19% (inactive).
Under `CC(C)NC(=O)N1[C@@H]2CN(C(=O)C3CCCCC3)c3ccccc3[C@@H]2[C@@H]1CO` stands 1.34% (inactive).
The result for `N#C[C@@H]1[C@H](c2ccccc2-c2ccccc2F)[C@@H](CO)N1C(=O)c1ccccn1` reads 31.4% (inactive).
Under `Nc1c(C(=O)NCc2ccccc2)nnn1Cc1cccc(Cl)c1` stands 53% (active); under `CCCc1cc(=O)[nH]c(SCC(=O)N2C(C)CCCC2C)n1` (centres undefined), -0.113% (inactive); under `C[C@@H]1CN([C@@H](C)CO)C(=O)Cc2cc(NC(=O)CCCCCC(=O)Nc3ccccc3N)ccc2O[C@@H]1CN(C)C(=O)NC1CCCCC1`, 2.61% (inactive).
With `CO[C@H]1CN(C)C(=O)c2cc(NC(=O)C3CCCCC3)ccc2OC[C@H](C)N(C(=O)c2ccccc2)C[C@H]1C`, the inhibition was 9.65% (inactive).
The result for `O=C(C1CCOCC1)N1C[C@H]2[C@@H](c3ccccc31)[C@@H](CO)N2Cc1ccccc1` reads 2.37% (inactive); that for `C[C@@H]1CN([C@H](C)CO)C(=O)c2cc(NC(=O)Nc3ccc4c(c3)OCO4)ccc2O[C@@H](C)CCCCO[C@@H]1CN(C)Cc1ccc2c(c1)OCO2`, 11.6% (inactive).
Under `C[C@H]1CN([C@@H](C)CO)C(=O)c2cc(-c3ccncc3)cnc2O[C@@H]1CN(C)C(=O)c1cccc(F)c1` stands -6.09% (inactive); under `O=C(C1CCC1)N1CC[C@@H]2[C@H]1c1cc(C#Cc3ccc(F)cc3)ccc1N[C@@H]2CO`, 11% (inactive).
The result for `Cc1ccc2nc(-c3ccc(Br)cc3)cn2c1` reads 71.9% (active); that for `CNC[C@H]1OCCCC[C@@H](C)Oc2ccc(NC(=O)c3ccncc3)cc2C(=O)N([C@H](C)CO)C[C@H]1C`, 0.415% (inactive); that for `CCOC(=O)c1c(C)[nH]c(C(=O)OCC(=O)c2ccc(OC)cc2OC)c1C`, -15.3% (inactive).
For `O=C(C[C@@H]1CC[C@H]2[C@@H](COC[C@H](O)CN2Cc2ccc(F)cc2)O1)N1CCc2ccccc2C1`, the inhibition is 2.81% (inactive).
In the case of `CCC(=O)Nc1ccc2c(c1)C(=O)N(C)C[C@H](OC)[C@@H](C)CN(C(=O)c1cnccn1)[C@@H](C)CO2`, the inhibition is 4.08% (inactive).
The result for `CCOc1ccccc1N1CCN(C(=O)c2ccc3[nH]c(C)c(C)c3c2)CC1` reads 55.9% (active).
Under `COc1ccc(OC)c(NC(=O)c2sc3nc(C)cc(C)c3c2N)c1` stands -6% (inactive); under `O=C(NCc1ccncn1)[C@@H]1[C@@H](CO)[C@@H]2Cn3c(ccc(-c4ccc(F)cc4)c3=O)[C@@H]2N1CC1CC1`, 5.67% (inactive).
The result for `CN1CCN(C(=O)C[C@H]2CC[C@H]3[C@H](COc4ccc(NC(=O)C5CC5)cc4C(=O)N3C)O2)CC1` reads 0.362% (inactive); that for `CO[C@H]1CN(C)C(=O)c2cc(NC(=O)c3cnccn3)ccc2OC[C@@H](C)N(CC2CC2)C[C@@H]1C`, -6.87% (inactive).
As to `COC(=O)C(CC#Cc1ccc2c(c1)[C@]1(C(=O)N2)[C@H](c2ccccc2OCCO)N2[C@H](c3ccccc3)[C@H](c3ccccc3)OC(=O)[C@H]2[C@@H]1C(N)=O)C(=O)OC`, the inhibition is 70.7% (active).
The result for `O=C(O)CCCCCNc1ncnc2ccc(Br)cc12` reads -0.908% (inactive); that for `C[C@@H](NC(=O)C[C@H]1CC[C@H]2[C@H](COc3ccc(NS(=O)(=O)c4ccc(Cl)cc4)cc3C(=O)N2C)O1)c1ccccc1`, 13.8% (inactive).
The result for `C[C@@H]1CN([C@@H](C)CO)C(=O)Cc2cc(NC(=O)Nc3ccc4c(c3)OCO4)ccc2O[C@@H]1CN(C)CC1CCCCC1` reads -9.05% (inactive).

In general, inhibition refers to the drop in the measured response relative to a control, in per cent.
